NADH coupling = inhibitors of enzymes used to reach an NAD/NADH endpoint. 65,000 tested, 0.02% active. coupled PK/LDH NADH assays, four targets. AID 774. IC50, µM (highest dose often 10 µM), inactives show top-dose inhibition;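 active = single-dose screening hits from any of four coupled enzyme assays that gave an IC50 when retested across doses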;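 note: the DPM-DC format reads NADH fluorescence rather than 340 nm absorbance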
MKP-1 inh = blocks human MKP-1 phosphatase activity; 65,000 tested, 0.15% active; inhibition, %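 (compounds tested at a single concentration somewhere between 10 and 100 µM)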; AID 374; recombinant MKP-1, OMFP hydrolysis fluorescence; P28562;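 active = inhibition above about 50%, limit read from the data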;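 note: 0% = DMSO max control wells and 100% = wells with enzyme stopped by NaOH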
Hsp90 block = displaces geldanamycin probe from tumor Hsp90. NCI-N417 lysate Hsp90, Cy3B-geldanamycin FP displacement. AID 429. 64,000 tested, 0.35% active. inhibition, % at 30 µM;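 active = inhibition above 50%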;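 note: 0% = tracer plus lysate wells and 100% = tracer alone without lysate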
Abs 340nm = compounds absorbing at 340 nm; compound absorbance at 340 nm, fold over control; fold change at 10 µM; 65,000 tested, under 10 active;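 active = at 10 µM dose, initial 340 nm absorbance at least 2 fold that of control wells; inactive = change under 2 fold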;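 note: initial absorbance extrapolated from kinetic A340 decline of NADH oxidation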
Cdc25B inh = human M-phase inducer phosphatase 2 inhibition. recombinant Cdc25B, OMFP fluorescence Ex485/Em525. inhibition, %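 (compounds tested at 10 µM final in the well)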. 65,000 tested, 0.1% active; in the data active = inhibition above about 50%
Target sequence (P30305 whole entry, looked up): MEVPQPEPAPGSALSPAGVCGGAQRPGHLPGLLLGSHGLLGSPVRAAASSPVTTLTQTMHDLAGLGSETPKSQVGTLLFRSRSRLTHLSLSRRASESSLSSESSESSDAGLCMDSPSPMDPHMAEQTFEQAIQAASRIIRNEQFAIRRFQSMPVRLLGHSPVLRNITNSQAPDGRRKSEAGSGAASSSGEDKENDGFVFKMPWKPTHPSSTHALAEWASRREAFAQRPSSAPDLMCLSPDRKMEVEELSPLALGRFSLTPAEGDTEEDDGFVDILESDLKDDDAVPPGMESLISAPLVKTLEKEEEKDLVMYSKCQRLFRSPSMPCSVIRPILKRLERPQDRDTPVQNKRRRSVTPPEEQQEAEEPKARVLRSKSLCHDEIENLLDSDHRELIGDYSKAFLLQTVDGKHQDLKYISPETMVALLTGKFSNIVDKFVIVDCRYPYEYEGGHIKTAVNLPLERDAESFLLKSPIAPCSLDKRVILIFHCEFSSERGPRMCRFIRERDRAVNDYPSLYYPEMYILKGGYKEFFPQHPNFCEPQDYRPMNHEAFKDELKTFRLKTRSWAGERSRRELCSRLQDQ
Autofluor 339 = intrinsic fluorescence of library compounds, ex339/em460 – biochemical, MLSMR library, data from DPM-DC assay, artefact control, profiling panel. 65,000 tested, 5.5% active. fluorescence fold increase at 10 µM. compound autofluorescence, ex339/em460 nm, NADH buffer; hits give high values; 1 = no-compound wells, NADH background;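 active = at 10 µM, mean starting fluorescence two-fold or more over control wells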;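 note: signal is the first read of a kinetic run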
* = called active by the depositor; i = inactive; nt = not tested or not shown. A selection: hits, their analogues and other compounds. The true share with any hit is near 5.7%.

SMILES	NADH coupling	MKP-1 inh	Hsp90 block	Abs 340nm	Cdc25B inh	Autofluor 339
CC(C)CCN1C(=O)c2ccc(C(=O)OCn3nnc4ccccc4c3=O)cc2C1=O	5%	4	-2	1	-42	1
Cc1ccc2cc(-c3noc(C(C)(C)C)n3)c(=O)[nH]c2c1	14%	8	-7	1.1	-6	3.9*
O=c1c(-c2ccc(F)cc2)coc2cc(O)ccc12	5%	7	-1	1.1	-4	2.2*
CCCCn1c(SCC(=O)Nc2cc(C)on2)nc2ccccc2c1=O	4%	27	-2	1	-5	1.3
CNC(=O)c1cc2cccc(OC)c2oc1=O	8%	19	2	1	1	1.4
COc1ccc(C2C3=C(CCCC3=O)Nc3nc4ccccc4n32)c(OC)c1OC (configuration not stated)	4%	3	0	1.1	3	5.1*
CC(=O)C1=C(C)NC(SCC(=O)c2ccccc2)=C(C#N)C1CC(C)C (configuration not stated)	9%	3	-5	1.1	7	1.1
COc1cc(C2c3c(oc4ccccc4c3=O)C(=O)N2Cc2ccncc2)ccc1O (configuration not stated)	3%	2	4	1	2	1.1
Cc1ccc2nc3c(c(N)c2c1)CCN3c1ccccc1	2%	-12	-11	1.1	-5	3.7*
CC(C)c1cc(NC(=O)CSc2nnc(-c3ccccc3F)n2C)on1	5%	3	nt	1.1	-5	1.1
COc1ccc(-c2cc(-c3cccs3)c(C#N)c(SCC(=O)NCc3ccco3)n2)cc1	10%	-3	-2	1	13	2.5*
O=C1CC(N2CCN(CCc3ccccn3)CC2)C(=O)N1c1ccc(Cl)cc1 (configuration not stated)	9%	12	-1	1	59*	0.97
CCOC(=O)CC1C(=O)NCCN1C(=O)c1cc2c(=O)n3ccccc3nc2s1 (configuration not stated)	2%	1	-4	1.2	-39	2.1*
COc1ccc(C(=O)CSc2nnc(-c3ccc(C)cc3)o2)cc1	3%	12	0	1	-7	1.1
O=C(NC1CCCCC1)c1cc2nc(-c3ccco3)cc(C(F)(F)F)n2n1	4%	5	0	1	0	2.9*
CNC(=O)[C@H]1O[C@@H](n2cnc3c(N)ncnc32)C(O)[C@H]1O (some centres not stated)	nt	nt	22	nt	nt	nt
Cc1cccn2cc(-c3ccc(S(=O)(=O)N4CCOCC4)cc3)nc12	2%	6	-4	1.1	-1	2.2*
CCN(CC)CCCNC(=O)c1cc2c(-c3ccc(Cl)cc3)nn(C)c2s1	2%	-7	-3	1.1	-15	2.1*
CCOc1ccc(S(=O)(=O)Nc2cc(Sc3ncn[nH]3)c3oc(=O)sc3c2)cc1	6%	9	54*	0.99	20	1
CNc1oc(-c2ccc(Cl)cc2)nc1C#N	7%	-22	-4	1.1	18	2.4*
N#Cc1nc(-c2ccccc2F)oc1NCc1ccccc1	3%	14	-2	1.1	-7	2.1*
N#Cc1nc(-c2ccco2)oc1N1CCCC1	14%	-16	0	1.1	-15	3.9*
CCN(CC)CCCNC(=O)c1cc(-c2ccc(Cl)c(Cl)c2)on1	6%	4	-5	0.99	-16	1.1
Cc1ccc(Cn2c(=N)c(C(=O)NCc3ccco3)cc3c(=O)n4ccccc4nc32)cc1	6%	29	0	1	25	1.9
N.N.O=C(O)C1(C(=O)O)CCC1.[Pt+2]	nt	nt	i	nt	nt	nt
SMILES	NADH coupling	MKP-1 inh	Hsp90 block	Abs 340nm	Cdc25B inh	Autofluor 339
CCOC(=O)c1sc(C)c(C(=O)NCCCN2CCOCC2)c1N	7%	17	1	1.1	-16	2.3*
Clc1ccc(C2Nc3ccccc3-n3cccc32)cc1 (configuration not stated)	0%	-16	-1	1	-13	2.4*
COc1ccc(S(=O)(=O)N(C)CC(=O)N2CCCCCC2)cc1OC	3%	5	-1	1	-1	1
Cc1ccc2c(c1)c1ncnc(N3CCC4(CC3)OCCO4)c1n2C	9%	-6	-8	1.1	-1	3.7*
O=S(=O)(Nc1ccc(-c2nc3cccnc3s2)cc1)c1cccs1	10%	9	-6	1.3	-34	2.1*
NC(=O)c1cccc(N)c1	nt	nt	3	nt	nt	nt
COc1ccc(CCn2c(-c3ccco3)nc3oc4ccccc4c(=O)c3c2=O)cc1	5%	-12	-3	1.2	-1	1.1
CCOc1ccc2[nH]c(=O)c(CN(Cc3cccnc3)C(=O)Nc3ccccc3OC)cc2c1	6%	28	-5	1.2	-17	2*
COc1ccc2[nH]c(C)c(CN3CCCC(C)C3)c(=O)c2c1 (configuration not stated)	5%	6	-5	0.98	-10	2.1*
O=C1c2ccccc2NC2(CCCCC2)N1c1ccc(O)cc1	9%	29	1	1.1	-7	3.7*
O=C(Nc1ccc(S(=O)(=O)N2CCN(Cc3ccccc3)CC2)cc1)c1cnccn1	4%	-22	-3	0.99	4	1.1
Cc1cccc(C)c1NC(=O)CSc1nnc(CCCCCNC(=O)OC(C)(C)C)o1	4%	5	-2	1.1	2	1.2
Cc1ccc(C)c(Cc2c(C)nc3c(C(=O)N4CCOCC4)cnn3c2C)c1	10%	10	-3	1	-15	3.8*
CCOC(=O)N1CCN(c2nc(SC)nc3sc4c(c23)CC(C)(C)OC4)CC1	3%	8	nt	1	-8	1.2
Cc1ccc(NC(=O)CSc2n[nH]c(-c3ccncc3)n2)cc1C	1%	-13	-1	1	0	1.2
O=C(CCCn1c(=O)[nH]c2ccccc2c1=O)NC1CCCCCC1	8%	13	-2	0.97	-10	1
CCOC(=O)c1sc(NCCNc2nc(C)c(C(=O)OCC)s2)nc1C	1%	0	-3	1.1	2	1.1

From PubChem
